Measured values reported in PubChem BioAssay (EPA / NIEHS).
Calls of active or inactive are those of the source. How the source made its calls: active means hit-call score of the fitted dose curve at least 0.9, where 1 is the maximum; inactive means score below 0.9.

Key:
[1] = read-out: Tumor necrosis factor receptor superfamily member 6 (Homo sapiens) (UniProt P25445); test: LTEA_HepaRG_FAS: Life Technologies and Expression Analysis (LTEA) Assay for Fas cell surface death receptor (FAS) using HepaRG (AID 2283447); conditions: mRNA level, 48 h; actives raise or lower the signal
Summary of the method: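 Differentiated human HepaRG cells, pre-cultured 48 h, were exposed in duplicate for 48 h to 8-point half-log concentrations (top 100 uM, 0.5% DMSO) in serum-free induction medium; FAS mRNA measured by qRT-PCR, normalized to ACTB/GAPDH/POLR2A, bidirectional fit versus DMSO.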

[2] = read-out: Fatty acid synthase (Homo sapiens) (UniProt P49327); test: LTEA_HepaRG_FASN: Life Technologies and Expression Analysis (LTEA) Assay for Fatty Acid Synthase (FASN) using HepaRG (AID 2283448); conditions: mRNA level, 48 h; actives raise or lower the signal
Summary of the method: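 In human HepaRG cultures, 48 h chemical exposure (up to 100 uM, 0.5% DMSO) preceded TaqMan qRT-PCR of FASN.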

[3] = read-out: Cyclin D2 (CCND2), CCND2 (gene 894); test: LTEA_HepaRG_CCND2: Life Technologies and Expression Analysis (LTEA) Assay for Cyclin D2 (CCND2) using HepaRG (AID 2283449); conditions: mRNA level, 48 h; actives raise or lower the signal;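 further: CCND2 transcript measured by TaqMan qRT-PCR and normalised to three housekeeping genes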
Summary of the method: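 In this HepaRG study, an eight-point concentration series (max 100 uM, 0.5% DMSO) is applied for 48 h. CCND2 mRNA change is derived by qRT-PCR normalised to ACTB, GAPDH and POLR2A.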

[4] = read-out: Cyclin Dependent Kinase Inhibitor 1A (CDKN1A), CDKN1A (gene 1026); test: LTEA_HepaRG_CDKN1A: Life Technologies and Expression Analysis (LTEA) Assay for Cyclin Dependent Kinase Inhibitor 1A (CDKN1A) using HepaRG (AID 2283450); conditions: mRNA level, 48 h; actives raise or lower the signal
Summary of the method: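 Cryopreserved HepaRG cells were plated and cultured 48 h, then switched to serum-free induction medium. Chemicals (eight half-log concentrations, top 100 uM, 0.5% DMSO) were applied for 48 h. Lysates underwent qRT-PCR for CDKN1A with housekeeping normalization.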

[5] = read-out: Cyclin D1 (CCND1), CCND1 (gene 595); test: LTEA_HepaRG_CCND1: Life Technologies and Expression Analysis (LTEA) Assay for Cyclin D1 (CCND1) using HepaRG (AID 2283451); conditions: mRNA level, 48 h; actives raise or lower the signal
Summary of the method: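 Human liver HepaRG line; 48 h dosing, 8 conc. ≤100 uM, 0.5% DMSO; TaqMan qRT-PCR mRNA, 3 housekeeping genes; bidirectional curve fit vs DMSO.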

[6] = read-out: flavin-containing dimethylaniline monooxygenases 3 (FMO3), FMO3 (gene 2328); test: LTEA_HepaRG_FMO3: Life Technologies and Expression Analysis (LTEA) Assay for flavin-containing dimethylaniline monooxygenases 3 (FMO3) using HepaRG (AID 2283453); conditions: mRNA level, 48 h; actives raise or lower the signal;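 on AC50: FMO3 transcript by TaqMan qRT-PCR normalized to ACTB GAPDH and POLR2A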
Summary of the method: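 Eight-point concentration-response in serum-free HepaRG cultures (top 100 uM, 0.5% DMSO, 48 h). Read-out: FMO3 mRNA level normalized to three endogenous control genes, fitted bidirectionally versus vehicle.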

[7] = read-out: Cytochrome P450 (CYP1A1), CYP1A1 (gene 1543); test: LTEA_HepaRG_CYP1A1: Life Technologies and Expression Analysis (LTEA) Assay for Cytochrome P450 (CYP1A1) using HepaRG (AID 2283454); conditions: mRNA level, 48 h; actives raise or lower the signal
Summary of the method: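 Induction of CYP1A1 mRNA in a human hepatic cell line was measured 48 h after dosing, with 1 mM phenobarbital as induction positive control and 0.5% DMSO vehicle as baseline for bidirectional curve fitting.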

[8] = read-out: Forkhead box O1 (FOXO1), FOXO1 (gene 2308); test: LTEA_HepaRG_FOXO1: Life Technologies and Expression Analysis (LTEA) Assay for Forkhead box O1 (FOXO1) using HepaRG (AID 2283456); conditions: mRNA level, 48 h; actives raise or lower the signal
Summary of the method: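 Using one lot of HepaRG hepatic cells kept in 0.5% DMSO, the team applied test chemicals in duplicate, half-log dilutions from 100 uM, for 48 h. Expression, normalised to ACTB/GAPDH/POLR2A, was compared with vehicle in either direction.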

[9] = read-out: growth arrest and DNA damage 45 (GADD45A), GADD45A (gene 1647); test: LTEA_HepaRG_GADD45A: Life Technologies and Expression Analysis (LTEA) Assay for growth arrest and DNA damage 45 (GADD45A) using HepaRG (AID 2283458); conditions: mRNA level, 48 h; actives raise or lower the signal
Summary of the method: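 Eight-point concentration-response in HepaRG cells: 48 h chemical exposure, 0.5% DMSO vehicle, top dose 100 uM. Normalized qRT-PCR mRNA readout with bidirectional fitting relative to DMSO.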

[10] = read-out: Forkhead box O3 (FOXO3), FOXO3 (gene 2309); test: LTEA_HepaRG_FOXO3: Life Technologies and Expression Analysis (LTEA) Assay for Forkhead box O3 (FOXO3) using HepaRG (AID 2283459); conditions: mRNA level, 48 h; actives raise or lower the signal
Summary of the method: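 Gene-expression endpoint: FOXO3 transcript level by qRT-PCR in HepaRG cultures treated 48 h with chemicals up to 100 uM (half-log, 0.5% DMSO vehicle).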

[11] = read-out: ABC Transporter (ABCB1), ABCB1 (gene 5243); test: LTEA_HepaRG_ABCB1: Life Technologies and Expression Analysis (LTEA) Assay for ABC Transporter (ABCB1) using HepaRG (AID 2283460); conditions: mRNA level, 48 h; actives raise or lower the signal
Summary of the method: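 Human liver HepaRG line treated 48 h with up to 100 uM compound (eight half-log points, 0.5% DMSO); ABCB1 mRNA change fitted bidirectionally against DMSO controls.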

[12] = read-out: growth arrest and DNA damage 45 (GADD45B), GADD45B (gene 4616); test: LTEA_HepaRG_GADD45B: Life Technologies and Expression Analysis (LTEA) Assay for growth arrest and DNA damage 45 (GADD45B) using HepaRG (AID 2283461); conditions: mRNA level, 48 h; actives raise or lower the signal
Summary of the method: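 Values are bidirectional concentration-response fits against 0.5% DMSO controls. Underlying data: qRT-PCR mRNA levels in human HepaRG liver cells treated 48 h in serum-free induction medium, eight concentrations topping at 100 uM.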

[13] = read-out: ABC Transporter (ABCC3), ABCC3 (gene 8714); test: LTEA_HepaRG_ABCC3: Life Technologies and Expression Analysis (LTEA) Assay for ABC Transporter (ABCC3) using HepaRG (AID 2283462); conditions: mRNA level, 48 h; actives raise or lower the signal
Summary of the method: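 Differentiated HepaRG liver cells receive test chemicals at eight concentrations (max 100 uM) for 48 h. Expression of ABCC3 is quantified by qRT-PCR against ACTB, GAPDH and POLR2A, and activity is fitted in both directions against the DMSO control.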

[14] = read-out: ABC Transporter (ABCB11), ABCB11 (gene 8647); test: LTEA_HepaRG_ABCB11: Life Technologies and Expression Analysis (LTEA) Assay for ABC Transporter (ABCB11) using HepaRG (AID 2283463); conditions: mRNA level, 48 h; actives raise or lower the signal
Summary of the method: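 Using HepaRG cultures held in 0.5% DMSO, chemicals were tested at half-log dilutions from 100 uM for 48 h. Induction or suppression of ABCB11 mRNA, normalized to ACTB, GAPDH and POLR2A, was fitted bidirectionally against vehicle.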

[15] = read-out: ABC Transporter (ABCC2), ABCC2 (gene 1244); test: LTEA_HepaRG_ABCC2: Life Technologies and Expression Analysis (LTEA) Assay for ABC Transporter (ABCC2) using HepaRG (AID 2283464); conditions: mRNA level, 48 h; actives raise or lower the signal
Summary of the method: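 Gene expression of ABCC2 was determined by qRT-PCR in HepaRG cells exposed 48 h to chemicals (highest 100 uM, half-log dilutions). Activity was fitted in both directions relative to 0.5% DMSO vehicle.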

[16] = read-out: Broad substrate specificity ATP-binding cassette transporter ABCG2 (Homo sapiens) (UniProt Q9UNQ0); test: LTEA_HepaRG_ABCG2: Life Technologies and Expression Analysis (LTEA) Assay for ABC Transporter (ABCG2) using HepaRG (AID 2283465); conditions: mRNA level, 48 h; actives raise or lower the signal
Summary of the method: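 Gene expression of ABCG2 in HepaRG liver cells is quantified by qRT-PCR following 48 h exposure across an eight-point series topping at 100 uM. Values come from bidirectional fitting relative to DMSO vehicle.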

[17] = read-out: ATP-citrate lyase (ACLY), ACLY (gene 47); test: LTEA_HepaRG_ACLY: Life Technologies and Expression Analysis (LTEA) Assay for ATP-citrate lyase (ACLY) using HepaRG (AID 2283466); conditions: mRNA level, 48 h; actives raise or lower the signal
Summary of the method: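 ACLY expression changes in human HepaRG liver cells are quantified by qRT-PCR after 48 h exposure to test chemicals (maximum 100 uM, half-log steps). Values are fitted in both directions relative to 0.5% DMSO vehicle.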

[18] = read-out: catalase (CAT), CAT (gene 847); test: LTEA_HepaRG_CAT: Life Technologies and Expression Analysis (LTEA) Assay for catalase (CAT) using HepaRG (AID 2283452); conditions: mRNA level, 48 h; actives raise or lower the signal
Summary of the method: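 Differentiated HepaRG cells in serum-free induction medium were dosed 48 h in duplicate, eight half-log concentrations from 100 uM in 0.5% DMSO. Transcript measured by TaqMan qRT-PCR, normalised to ACTB/GAPDH/POLR2A, fitted bidirectionally against DMSO.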

[19] = CEETOX_H295R_TESTO: CeeTox H295R High-throughput Steroidogenesis Assay for Testosterone (TESTO) (AID 2283457); conditions: actives raise or lower the signal
Summary of the method: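 Testosterone synthesis is assessed in human adrenocortical H295R cells after 48 h of chemical exposure, using HPLC-MS/MS of extracted medium. Activity is fitted in both directions against DMSO control.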

[20] = read-out: CFLAR gene, CFLAR (gene 8837); test: LTEA_HepaRG_CFLAR: Life Technologies and Expression Analysis (LTEA) Assay for CFLAR gene using HepaRG (AID 2283455); conditions: mRNA level, 48 h; actives raise or lower the signal
Summary of the method: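 Gain- or loss-of-signal changes in CFLAR transcript were fitted bidirectionally relative to 0.5% DMSO. Cells (HepaRG, duplicate wells) were dosed for 48 h across eight half-log concentrations topping at 100 uM; quantitation by TaqMan qRT-PCR.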

Measured: AC50

Sequence of Broad substrate specificity ATP-binding cassette transporter ABCG2 (Homo sapiens) (Q9UNQ0 whole entry, looked up): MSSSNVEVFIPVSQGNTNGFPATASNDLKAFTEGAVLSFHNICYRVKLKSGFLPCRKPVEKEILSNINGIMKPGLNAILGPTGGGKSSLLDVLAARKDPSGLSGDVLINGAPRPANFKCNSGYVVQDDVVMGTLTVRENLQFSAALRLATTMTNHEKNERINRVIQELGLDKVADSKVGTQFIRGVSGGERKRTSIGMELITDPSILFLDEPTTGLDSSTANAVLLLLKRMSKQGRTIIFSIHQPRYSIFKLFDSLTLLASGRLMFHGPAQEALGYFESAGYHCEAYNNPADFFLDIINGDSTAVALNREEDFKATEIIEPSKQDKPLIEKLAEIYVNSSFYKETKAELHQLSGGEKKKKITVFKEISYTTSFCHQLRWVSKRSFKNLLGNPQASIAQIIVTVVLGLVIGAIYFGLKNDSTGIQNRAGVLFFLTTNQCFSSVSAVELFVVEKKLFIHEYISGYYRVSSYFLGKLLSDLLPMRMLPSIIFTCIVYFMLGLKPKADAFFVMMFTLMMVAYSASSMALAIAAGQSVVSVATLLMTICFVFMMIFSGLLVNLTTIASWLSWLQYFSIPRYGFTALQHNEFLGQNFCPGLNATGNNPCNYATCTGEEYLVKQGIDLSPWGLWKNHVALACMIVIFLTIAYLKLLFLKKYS
Sequence of Fatty acid synthase (Homo sapiens) (P49327 whole entry, looked up): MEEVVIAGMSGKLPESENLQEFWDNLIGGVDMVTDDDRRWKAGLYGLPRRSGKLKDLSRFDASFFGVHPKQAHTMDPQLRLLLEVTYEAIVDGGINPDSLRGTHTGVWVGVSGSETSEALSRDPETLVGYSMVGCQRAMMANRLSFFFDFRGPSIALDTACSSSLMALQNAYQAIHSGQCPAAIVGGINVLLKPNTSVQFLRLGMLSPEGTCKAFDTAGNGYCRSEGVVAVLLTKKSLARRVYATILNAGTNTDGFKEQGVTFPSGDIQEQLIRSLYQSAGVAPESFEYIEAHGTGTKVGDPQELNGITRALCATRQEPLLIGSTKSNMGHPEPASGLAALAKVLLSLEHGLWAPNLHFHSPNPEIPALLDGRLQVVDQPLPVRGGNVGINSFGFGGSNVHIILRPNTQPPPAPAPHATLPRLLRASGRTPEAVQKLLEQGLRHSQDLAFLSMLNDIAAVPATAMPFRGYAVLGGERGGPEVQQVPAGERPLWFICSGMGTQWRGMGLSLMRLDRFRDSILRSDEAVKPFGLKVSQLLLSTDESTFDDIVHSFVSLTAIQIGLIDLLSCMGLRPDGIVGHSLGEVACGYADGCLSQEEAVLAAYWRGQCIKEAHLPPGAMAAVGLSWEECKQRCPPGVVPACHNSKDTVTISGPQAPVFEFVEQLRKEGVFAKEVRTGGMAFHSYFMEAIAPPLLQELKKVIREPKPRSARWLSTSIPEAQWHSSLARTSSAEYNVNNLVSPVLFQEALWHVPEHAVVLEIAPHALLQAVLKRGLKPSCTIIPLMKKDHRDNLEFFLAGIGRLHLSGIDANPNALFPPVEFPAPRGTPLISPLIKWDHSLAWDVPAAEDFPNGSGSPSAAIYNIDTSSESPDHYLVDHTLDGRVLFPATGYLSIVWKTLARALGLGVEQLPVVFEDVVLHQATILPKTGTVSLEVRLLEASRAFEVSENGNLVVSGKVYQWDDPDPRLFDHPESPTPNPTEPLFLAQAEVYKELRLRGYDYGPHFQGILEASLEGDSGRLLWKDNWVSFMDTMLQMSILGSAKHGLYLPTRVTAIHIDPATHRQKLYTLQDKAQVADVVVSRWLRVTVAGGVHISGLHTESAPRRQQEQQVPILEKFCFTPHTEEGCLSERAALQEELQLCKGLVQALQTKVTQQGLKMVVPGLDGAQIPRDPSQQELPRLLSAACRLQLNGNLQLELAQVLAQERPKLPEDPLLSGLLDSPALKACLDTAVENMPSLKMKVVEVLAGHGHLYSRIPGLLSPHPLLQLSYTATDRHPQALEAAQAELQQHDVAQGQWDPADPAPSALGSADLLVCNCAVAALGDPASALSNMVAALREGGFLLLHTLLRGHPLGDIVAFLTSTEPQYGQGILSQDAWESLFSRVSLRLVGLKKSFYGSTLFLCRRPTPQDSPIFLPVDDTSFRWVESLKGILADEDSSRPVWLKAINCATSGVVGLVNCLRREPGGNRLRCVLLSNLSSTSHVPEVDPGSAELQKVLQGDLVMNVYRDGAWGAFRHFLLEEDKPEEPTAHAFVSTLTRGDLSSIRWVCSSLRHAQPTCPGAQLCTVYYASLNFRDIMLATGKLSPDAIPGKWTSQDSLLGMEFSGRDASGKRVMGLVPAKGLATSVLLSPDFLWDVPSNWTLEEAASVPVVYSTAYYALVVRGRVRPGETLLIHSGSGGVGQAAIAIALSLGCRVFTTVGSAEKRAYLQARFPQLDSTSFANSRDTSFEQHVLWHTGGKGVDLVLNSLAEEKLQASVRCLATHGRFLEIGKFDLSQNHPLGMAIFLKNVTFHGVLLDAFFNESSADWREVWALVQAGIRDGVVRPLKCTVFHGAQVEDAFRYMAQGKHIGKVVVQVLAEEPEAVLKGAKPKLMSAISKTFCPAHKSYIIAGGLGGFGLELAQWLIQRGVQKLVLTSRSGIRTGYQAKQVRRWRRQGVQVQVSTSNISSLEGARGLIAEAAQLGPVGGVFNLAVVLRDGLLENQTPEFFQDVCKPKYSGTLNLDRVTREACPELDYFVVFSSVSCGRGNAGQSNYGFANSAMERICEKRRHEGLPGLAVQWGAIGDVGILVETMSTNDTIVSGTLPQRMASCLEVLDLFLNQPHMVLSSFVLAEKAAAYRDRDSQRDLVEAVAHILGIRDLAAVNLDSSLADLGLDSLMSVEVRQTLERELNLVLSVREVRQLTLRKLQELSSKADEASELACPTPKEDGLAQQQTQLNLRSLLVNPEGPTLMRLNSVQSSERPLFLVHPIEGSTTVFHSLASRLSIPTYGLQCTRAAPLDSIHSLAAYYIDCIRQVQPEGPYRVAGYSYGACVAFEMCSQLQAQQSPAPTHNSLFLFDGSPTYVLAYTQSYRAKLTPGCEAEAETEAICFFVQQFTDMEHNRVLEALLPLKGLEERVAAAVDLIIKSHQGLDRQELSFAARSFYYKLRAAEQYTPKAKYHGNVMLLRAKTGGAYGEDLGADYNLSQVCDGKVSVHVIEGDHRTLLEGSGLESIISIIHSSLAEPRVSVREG

CCCCCCCCOC(=O)c1ccccc1C(=O)OCCCCCCCC
not listed: [18] | [19] | [20]
inactive: all other assays above

CC(C)(O)C(=O)Nc1ccc([N+](=O)[O-])c(C(F)(F)F)c1
active: [1] 0.0219 µM | [3] 0.0398 µM | [7] 0.0423 µM | [8] 0.0468 µM
not listed: [2] | [13] | [19] | [20]
inactive: all other assays above

Cc1ccccc1[N+](=O)[O-]
not listed: [3] | [18] | [19] | [20]
inactive: all other assays above

O=C(NC(=O)c1c(F)cccc1F)Nc1cc(Cl)c(OC(F)(F)C(F)F)c(Cl)c1
active: [2] 50 µM | [6] 50 µM | [7] 3.34 µM | [14] 50 µM
not listed: [18] | [20]
inactive: all other assays above

Oc1ccc(Cl)cc1Cl
not listed: [4] | [10] | [19] | [20]
inactive: all other assays above

Cc1cc(-c2ccc(N)c(C)c2)ccc1N
active: [2] 25.1 µM | [6] 25.1 µM | [7] 20.3 µM | [10] 18 µM | [12] 50 µM | [14] 22.4 µM
not listed: [18] | [19]
inactive: all other assays above

ClC(Cl)=C(c1ccc(Cl)cc1)c1ccc(Cl)cc1
active: [7] 36.8 µM | [9] 0.0693 µM | [11] 23.2 µM | [15] 10.8 µM | [16] 8.74 µM
not listed: [2] | [18] | [19] | [20]
inactive: all other assays above
